Assay outcomes from PubChem BioAssay.
GPR151 ag: activators of human GPR151, primary screen, cell-based, PathHunter beta-arrestin, luminescence; G-protein coupled receptor 151 (Homo sapiens), Q8TDV0; AID 1508602, 2020; actives 1% (n = 650,000); PathHunter beta-arrestin GPR151 cells; activation, % at 11.2 µM; in the data active means activation above about 4.9%;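 further: 0% = median of compound wells and 100% = cells with positive control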
MITF inh: MITF inhibitors, primary screen, biochemical, AlphaScreen, human. AlphaScreen MITF homodimerization, bead proximity signal. inhibition, % at 2.6 µM. actives 0.91% (n = 650,000). Microphthalmia-associated transcription factor (Homo sapiens), O75030; in the data active means inhibition above about 50%;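 further: 0% = vehicle wells with protein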
FBW7 activator: FBW7 E3 ligase activators, primary screen, biochemical, AlphaScreen, human; actives 0.13% (n = 650,000); AlphaScreen FBW7–phospho-cyclin E peptide binding, activator screen; normalized activity (activation), % at 26.1 µM; F-box/WD repeat-containing protein 7 (Homo sapiens), Q969H0; in the data active means normalized activity above about 1.9%;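 further: purified mutant Fbw7 with reduced substrate affinity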
Target sequence (Q969H0 whole entry, looked up): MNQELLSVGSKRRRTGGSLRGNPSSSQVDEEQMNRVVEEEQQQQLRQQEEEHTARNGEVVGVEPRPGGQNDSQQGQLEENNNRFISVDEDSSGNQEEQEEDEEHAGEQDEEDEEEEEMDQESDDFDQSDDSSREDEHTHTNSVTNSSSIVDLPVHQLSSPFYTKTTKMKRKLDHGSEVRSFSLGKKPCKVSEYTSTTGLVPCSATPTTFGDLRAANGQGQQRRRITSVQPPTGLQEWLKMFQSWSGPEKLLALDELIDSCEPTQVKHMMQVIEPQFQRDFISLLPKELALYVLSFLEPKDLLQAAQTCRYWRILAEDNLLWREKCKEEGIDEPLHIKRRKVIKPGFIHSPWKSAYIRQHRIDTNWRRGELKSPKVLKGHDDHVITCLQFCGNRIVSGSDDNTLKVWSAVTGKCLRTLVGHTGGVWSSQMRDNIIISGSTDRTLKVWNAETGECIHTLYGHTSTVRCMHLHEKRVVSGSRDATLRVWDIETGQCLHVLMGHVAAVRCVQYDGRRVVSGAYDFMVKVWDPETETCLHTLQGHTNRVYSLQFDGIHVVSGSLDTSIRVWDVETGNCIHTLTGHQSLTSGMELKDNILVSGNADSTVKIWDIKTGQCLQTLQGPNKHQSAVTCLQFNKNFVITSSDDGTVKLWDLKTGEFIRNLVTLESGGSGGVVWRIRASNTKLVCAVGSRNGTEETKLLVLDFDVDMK
TEAD-YAP inh: TEAD-YAP interaction inhibition, primary screen, TEAD-YAP interaction inhibitor project, luminescence, HEK-TIYL cells; TEAD-Gal4/YAP UAS-luciferase luminescence; inhibition, % at 9.12 µM; actives 1.4% (n = 640,000); AID 1259422, 2018; in the data active means inhibition above about 32%;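 further: 0% = median of test compound wells and 100% = reference inhibitor wells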
* marks the source's active call; other numbers are inactive results. Sampled rows, rich in hits. Any-hit rate of the full collection: about 3.5%.

SMILES	GPR151 ag	MITF inh	FBW7 activator	TEAD-YAP inh
COc1cc(/C=N/NC(=O)CCN2CCN(C)CC2)cc(OC)c1O	-0.2	51.4*	-0.1	-1.1
Cc1cccc(NC(=O)C(=O)NCCO)c1C	-0.6	7.9	0.0	3.7
COCCn1c(=O)[nH]c2cc(C(=O)Nc3ccc(C(C)=O)cc3)ccc2c1=O	-0.4	-0.6	0.0	-2.6
NC(=O)c1ccccc1NC(=O)c1ccc(CN2CCOCC2)cc1	-0.1	24.0	-0.2	36.1*
COc1ccc(OC)c(/C=C2/N=C(c3cccc([N+](=O)[O-])c3)OC2=O)c1	1.3	15.2	1.9*	3.5
CCc1ccc2oc(-c3ccc(NC(=O)c4ccc5c(c4)OCCO5)cc3)nc2c1	-0.2	-3.4	0.5	39.3*
Cc1ccc(C(=O)N2CCCC(CCC(=O)N3CCN(c4ccccn4)CC3)C2)cc1C (configuration not stated)	-0.6	4.3	3.6*	3.3
O=C(O)c1cccc(NC(=S)N/N=C/c2cc(Cl)ccc2O)c1	-1.8	90.8*	-0.9	-11.6
COc1ccc(CNC(=O)c2cc3nc(-c4ccc(Cl)c(Cl)c4)cc(C(F)(F)F)n3n2)cc1	0.1	-0.6	-0.1	-8.5
O=C(O)c1cccc2c1NC(c1cccc(Br)c1)C1CC=CC21 (configuration not stated)	1.2	23.7	0.0	8.2
OCCNc1nc(-c2ccc(N3CCOCC3)nc2)nc2c1ncn2-c1ccccc1	-1.0	4.8	0.0	61.4*
O=C1CCCN1CCCNc1nc(-c2csc3ccccc23)nc2c1ncn2Cc1ccc(C(F)(F)F)cc1	-0.4	-8.6	0.0	-7.5
CC/C(=N\OC)c1ccccc1Oc1nc(OC)cc(OC)n1	0.0	11.3	0.0	-0.5
CCOc1ccccc1/C=C1\N=C(c2ccc(C)cc2)OC1=O	0.2	12.3	0.1	-6.4
N#CC1=C(N)OC2=C(C(=O)CCC2)C1c1cn[nH]c1-c1ccc(F)cc1 (configuration not stated)	0.4	5.6	0.3	2.7
COc1cc(C(=O)N/N=C(C)/C=C/c2ccccc2)cc(OC)c1OC	1.3	15.3	-0.1	64.2*
COc1ccccc1-n1c(CNC(=O)COc2ccccc2)nnc1SCC(=O)N1N=C(c2cccs2)CC1c1ccc(C)cc1 (configuration not stated)	-0.3	-0.1	0.4	41.2*
Cc1ccc(C(Nc2cccc(C)n2)c2ccc3cccnc3c2O)cc1 (configuration not stated)	-0.4	6.3	-1.0	76.4*
Cc1nc(=O)c(-c2ccccc2)c(C)n1-c1ccc(C(=O)O)cc1	-1.4	5.1	0.6	2.7
Cc1ccc(/C=c2/sc3nc4ccccc4n3c2=O)cc1	-0.7	-5.2	-0.1	72.9*
O=C(Nc1c(F)cccc1F)c1ccccc1Cl	-0.8	13.2	-0.1	-21.9
COc1cccc(-n2c(C)cc(/C=C3/C(=N)N4OC(C)=CC4=NC3=O)c2C)c1	-1.0	1.8	0.0	56.8*
NC(=O)NC(c1ccccc1)c1coc2ccccc12 (configuration not stated)	-1.3	-12.5	-0.1	-0.8
CCOC(=O)c1ccc(N2N=C(C(F)(F)F)/C(=C/C=C/c3ccco3)C2=O)cc1	-0.1	64.3*	-0.1	2.7
Cc1ccnc(N2CCC(C(=O)Nc3ccccc3Br)CC2)n1	-1.0	21.7	2.1*	8.9
SMILES	GPR151 ag	MITF inh	FBW7 activator	TEAD-YAP inh
CC1(C)CC(=O)CC(c2ccccc2)(C(F)(F)F)O1 (configuration not stated)	1.1	6.6	0.7	4.9
CCOc1ccccc1N1CCN(C(=O)c2cc(-c3ccccc3)nc3ccccc23)CC1	1.1	-6.2	0.0	45.4*
COc1cc(OC)cc(C(=O)N/N=C(\C)CC(=O)Nc2cccc(C)c2C)c1	2.3	-8.3	0.0	49.9*
CCOc1ccc(S(=O)(=O)N2c3ccc(F)cc3CCC2C)c2cccnc12 (configuration not stated)	0.4	2.2	-0.1	49.6*
Cc1cnc(C)c(-c2ccc3c(c2)CC(CNC(=O)c2ccccc2-n2cccn2)O3)n1 (configuration not stated)	-0.8	1.4	-0.2	-5.0
O=C(NCCc1ccccc1)c1cccc(I)c1	1.0	1.6	0.1	-69.8
O=C(Cc1ccc(F)cc1)Nc1cc(-c2cn[nH]c2)ccn1	-0.2	-16.2	0.3	82.4*
CCOc1cc(C(NC(=O)CC)c2cc([N+](=O)[O-])c3cccnc3c2O)ccc1O (configuration not stated)	0.4	53.5*	-0.5	-6.0
CCCN(CCC)c1nc(N)ncc1[N+](=O)[O-]	-1.2	5.0	0.4	59.0*
NC1=NC(=O)/C(=C\c2ccc([N+](=O)[O-])o2)S1	0.6	80.5*	-0.1	1.4
COc1ccc(/C=C/c2cccc[n+]2C)c(OC)c1	-0.4	24.9	0.3	15.2
CCC(=O)NNC(=O)c1c(O)c2ccccc2n(C)c1=O	-0.5	7.6	0.0	5.6
Cc1ncc([N+](=O)[O-])n1S(=O)(=O)c1cccc2ccccc12	-0.1	-0.3	2.3*	5.4
Cc1cc(OCC(=O)NNC(=O)COc2ccc(Cl)cc2)ccc1Br	-0.9	1.7	0.7	1.9
CCc1ccc(NC(=O)c2ccc(NCc3ccccc3OC)c([N+](=O)[O-])c2)cc1	0.2	4.2	-0.2	1.0
CCN(CC)c1ccc2cc(C(=O)Nc3ccc(C)cc3)c(=O)oc2c1	-1.2	23.2	0.3	0.3
COc1ccc2c(c1)CCC2C(=O)Nc1cc(Nc2ccccc2C(N)=O)ccn1 (configuration not stated)	-0.2	-2.5	-0.1	12.7
Cc1c(NC(=O)CSc2nnc3c4ccccc4n(CCc4ccccc4)c3n2)c(=O)n(-c2ccccc2)n1C	0.4	11.4	0.1	46.5*
COC(=O)c1cccc2c1NC(c1ccc(C(=O)O)cc1)C1CC=CC21 (configuration not stated)	0.6	68.5*	-1.7	5.2
COc1ccc(C2SCCN2S(=O)(=O)c2ccc(NC(C)=O)cc2)cc1OC (configuration not stated)	-0.8	14.2	1.9*	1.6
CCCCCCOc1ccc(C(=O)O)cc1	-4.5	-27.4	-0.1	-0.1
Cc1cc(NC(=O)c2ccccc2)ccc1-c1cc2ccccc2oc1=O	-1.7	5.6	0.6	-1.2
O=[N+]([O-])c1ccccc1/C=C/CN1CCSCC1	0.6	40.3	-0.1	-5.5
Cc1ccc(-n2cc(/C=C3/C(=O)NC(=O)N(Cc4ccco4)C3=O)cn2)cc1	0.8	72.8*	-0.9	-17.2
COC(=O)Cn1cc(/C=C2\SC(=Nc3ccccc3)NC2=O)c2ccccc21	0.3	10.6	0.0	4.0
COc1ccccc1NC(=O)C1OC2OC(C)(C)OC2C2OC(C)(C)OC12 (configuration not stated)	-0.8	-5.2	-0.1	-3.0
O=[N+]([O-])c1ccc(/C=N/Nc2nc3ccccc3o2)cc1	0.8	-11.7	0.1	-24.5
FC(F)(F)c1ccc(Cn2cnc3c(NCc4nc5ccccc5[nH]4)nc(Nc4ccc(C(F)(F)F)cc4)nc32)cc1	2.0	9.3	0.2	-0.1
